Experimental data reported in PubChem BioAssay (NCATS).
“And” between values parts separate entries of the source, which are not always exact repeats. Equal entries are not always repeated. Inconclusive results are not listed. The source made the active and inactive calls. Unless noted, calls come from the whole dose curve; as a rule, active = well fitted curve in the direction sought with a large enough effect; inconclusive = small, poorly fitted or top-dose-only effect, or another doubt; inactive = no such curve, though single readings can be large; an effect the other way counts as inactive or inconclusive.

Experiments:
[1] = molecular target: Estrogen receptor (Homo sapiens) (UniProt P03372); assay: qHTS assay for small molecule antagonists of estrogen receptor alpha signaling (AID 588513; active = well fitted curve in the direction sought with a large enough effect in the signal ratio, with a control signal flat, not every such curve was filed as active; the % refers to the signal ratio; note: % is set by controls: 0 for no effect and ±100 for the full control effect); settings: ER-alpha-UAS-bla HEK293, beta-lactamase ratio, antagonist mode; series mostly up to 76.9 µM
Procedure, shortened: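 Fluorescence from CCF4 substrate after 2 h at room temperature gave reporter activity; cells had been exposed to compound and 0.5nM 17-beta-estradiol for 18 h at 37 C. Hill-equation fitting yielded IC50 and maximal response.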

[2] = molecular target: Estrogen receptor (Homo sapiens) (UniProt P03372); assay: qHTS assay for small molecule agonists of estrogen receptor alpha signaling (AID 588514; calls by dose curve;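 note: 0% = vehicle only and 100% = reference agonist; nearly all actives have a fitted effect of over 70% in size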); settings: ER-alpha-UAS-bla HEK293, beta-lactamase ratio, 18 h; series mostly up to 76.8 µM
Procedure, shortened: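 EC50 and efficacy came from Hill fits of beta-lactamase reporter signal (CCF4 dye, 2 h at room temperature) scaled between DMSO and 20 nM 17-beta-estradiol. Agonist mode: HEK293 ER-alpha-UAS-bla cells in charcoal/dextran-stripped serum medium, 18 h compound exposure at 37 C.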

[3] = qHTS assay for small molecule antagonists of peroxisome proliferator-activated receptor delta signaling (AID 588535); settings: HEK293T PPARd-UAS-bla, beta-lactamase FRET ratio, 18 h; 460 nm channel;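 note: cells co-treated with a PPAR-delta agonist as stimulator during compound exposure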
Procedure, shortened: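 Fluorescence from CCF4-loaded GeneBLAzer PPAR-delta-UAS-bla HEK293T cells (2 hrs RT loading) quantified reporter inhibition after an 18 hr, 37 C compound exposure across a titration.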

[4] = molecular target: Peroxisome proliferator-activated receptor gamma (Homo sapiens) (UniProt P37231); assay: qHTS assay for small molecule agonists of peroxisome proliferator-activated receptor gamma signaling (AID 588536; active = well fitted curve in the direction sought with a large enough effect in the signal ratio, with a control signal flat, not every such curve was filed as active; the % refers to the signal ratio;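 note: 0% = DMSO basal wells and 100% = rosiglitazone at 2 µM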); settings: HEK293 PPARg-UAS-bla, beta-lactamase ratio, 16 h, percent of rosiglitazone response, DMSO as zero; series mostly up to 76.7 µM
Procedure, shortened: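 Using GeneBLAzer HEK293 cells, response was quantified by CCF4 fluorescence and normalized between basal DMSO (0%) and rosiglitazone 2 uM (100%); curves yielded half-maximal stimulation concentration and efficacy.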

[5] = molecular target: Vitamin D3 receptor (Homo sapiens) (UniProt P11473); assay: qHTS assay for small molecule agonists of vitamin D receptor signaling (AID 588543; calls by dose curve;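 note: 0% = DMSO basal and 100% = reference agonist control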); settings: HEK293T VDR-UAS-bla, beta-lactamase ratio, 16 h; series mostly up to 76.8 µM
Procedure, shortened: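 Reporter cells (HEK293T, VDR-UAS-bla) were seeded in medium with 2% charcoal-stripped serum and incubated 5 h, then compounds in concentration series were added for 16 h at 37 °C. Stimulation was scaled between DMSO basal and 50 nM 1α,25-dihydroxyvitamin D3.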

[6] = molecular target: Thyroid hormone receptor beta (Homo sapiens) (UniProt P10828); assay: qHTS assay for small molecule agonists of thyroid hormone receptor beta signaling (AID 588545; calls by dose curve;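 note: 0% = DMSO only and 100% = 10 nM T3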); settings: TR-UAS-bla GripTite HEK 293, beta-lactamase ratio, agonist mode, 18 h; series mostly up to 76.7 µM
Procedure, shortened: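 Efficacy and EC50 values derive from Hill fits of qHTS titration data, normalized to 10 nM T3 and DMSO-only wells. HEK 293 reporter cells were stimulated for 18 hrs at 37 C, with beta-lactamase activity measured by CCF4 fluorescence.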

[7] = qHTS assay for small molecule antagonists of retinoid X receptor alpha signaling (AID 588546; active = well fitted inhibition curve with a large enough effect in the signal ratio, with a control signal flat, not every such curve was filed as active; the % refers to the signal ratio;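 note: cells stimulated with 9-cis-retinoic acid as agonist; % is set by controls: 0 for no effect and ±100 for the full control effect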); settings: HEK293T RXRa-UAS-bla, beta-lactamase ratio, antagonist mode; measured here: W530 green channel, cytotoxicity proxy
Procedure, shortened: (§1)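 Beta-lactamase reporter inhibition, read as CCF4 fluorescence ratio (ex 405, em 460/530 nm) after 2 h at RT. HEK293T UAS-bla cells, 2500/well, were stimulated with 9-cis-RA at 500 or 100 nM final alongside test compound for 18 h at 37 C.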

[8] = molecular target: Retinoic acid receptor RXR-alpha (Homo sapiens) (UniProt P19793); assay: as above; settings: HEK293T RXRa-UAS-bla, beta-lactamase ratio, antagonist mode
Procedure, shortened: as §1

[9] = molecular target: Thyroid hormone receptor beta (Homo sapiens) (UniProt P10828); assay: qHTS assay for small molecule antagonists of thyroid hormone receptor beta signaling (AID 588547; active = well fitted inhibition curve with a large enough effect in the signal ratio, with a control signal flat, not every such curve was filed as active; the % refers to the signal ratio;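 note: cells stimulated with 0.4 nM T3 agonist during compound exposure; % is set by controls: 0 for no effect and ±100 for the full control effect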); settings: TR-UAS-bla HEK293, beta-lactamase ratio, antagonist mode, 18 h
Procedure, shortened: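 TR-UAS-bla GripTite HEK293 cells in 2% charcoal/dextran FBS medium; compounds 0.59 nM to 92 uM with T3 at 0.4nM final, 18 h at 37 C. Beta-lactamase read by CCF4 fluorescence (460/530 nm); Hill fits gave IC50 and efficacy.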

[10] = qHTS assay for small molecule activators of the nuclear factor-kappa B (NF-kB) signaling pathway (AID 651749; active = well fitted activation curve with a large enough effect in the signal ratio; the % refers to the signal ratio; note: % of control where 0% means no effect); settings: NF-kB-bla ME-180 cells, beta-lactamase FRET ratio, 16 h; activation: stronger effect = higher value
Procedure, shortened: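 In this qHTS format, compounds acting as activators increase NF-kB-driven beta-lactamase in ME-180 cells, measured as disrupted FRET after 16 hr exposure at 37C and 5% CO2.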

[11] = qHTS assay for environmental chemicals that activate the Aryl hydrocarbon Receptor (AhR) signaling pathway (AID 651777); settings: 1A2-DRE human hepatoma cells, luciferase, 24 h; activation: stronger effect = higher value; note: % of control where 0% means no effect; nearly all actives have a fitted effect of over 15% in size
Procedure, shortened: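 Induction of CYP1A2 transcription through AhR is detected by luciferase in 1A2-DRE hepatoma cells. Compounds or DMSO act for 24 hr at 37 C before a 30 min One-Glo step at room temperature.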

[12] = molecular target: Peroxisome proliferator-activated receptor alpha (Homo sapiens) (UniProt Q07869); assay: qHTS assay for small molecule agonists of the peroxisome proliferator-activated receptor alpha (PPARalpha) signaling pathway (AID 651778); settings: PathHunter PPARalpha complementation, chemiluminescence, 6 h; max response: stronger effect = higher value; note: % of control where 0% means no effect
Procedure, shortened: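 Enzyme-fragment complementation assay in which ligand-bound PPARalpha translocates and forms an active enzyme that generates chemiluminescence. Cells were plated overnight, exposed to compound for 6 hr at 37 C, and then given detection reagent for 60 min at room temperature.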

[13] = qHTS assay for small molecule agonists of the antioxidant response element (ARE) signaling pathway measured by Nrf2-dependant transcriptional activity - cell viability counter screen (AID 720653; active = well fitted curve in the direction sought with a large enough effect in the repeat runs; an effect the other way counts as inactive or inconclusive; note: % is set by controls: 0 for no effect and ±100 for the full control effect); settings: ARE-bla HepG2 viability, CellTiter-Glo ATP luminescence, 16 h; max response: stronger effect = lower value
Procedure, shortened: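 ARE-bla HepG2 cells treated with compounds for 16 h at 37C; this counter screen measures viability as intracellular ATP by CellTiter-Glo luminescence after 30 min at room temperature.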

[14] = qHTS assay for cell viability of HEK293 cells (AID 743288); settings: ATP luminescence (CellTiter-Glo), 18 h; max response: stronger effect = lower value; note: % is set by controls: 0 for no effect and ±100 for the full control effect; nearly all actives have a fitted effect of over 50% in size
Procedure, shortened: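 Viable-cell counts were inferred from luciferase-based ATP content in HEK293 cells seeded at 2,000/well, pre-incubated ≥5 h, then dosed with DMSO-solubilised compounds for 18 h at 37 C.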

[15] = qHTS assay for cell viability of the p53RE-bla HCT-116 cell line (AID 743292); settings: p53RE-bla HCT-116 viability, ATP luminescence, 16 h; series mostly up to 95 µM; note: % is set by controls: 0 for no effect and ±100 for the full control effect; nearly all actives have a fitted effect of over 55% in size
Procedure, shortened: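 In this qHTS counter-screen, metabolically competent p53RE-bla HCT-116 cells were counted via their ATP content. Compounds were applied for 16 h at 37 C and luciferase-coupled luminescence was measured.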

[16] = qHTS assay for small molecule activators of the human pregnane X receptor (PXR) signaling pathway (AID 720659; call rule not given here; note: 0% is about no effect); settings: DPX-2 HepG2 CYP3A4-luciferase, 24 h; series mostly up to 92.3 µM
[17] = qHTS assay for small molecule agonists of retinoid X receptor alpha signaling (AID 588544; calls by dose curve;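 for activation: 0% = DMSO basal wells and 100% = reference agonist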); settings: HEK293T RXRa-UAS-bla, beta-lactamase reporter, 18 h; 530 nm emission
[18] = molecular target: Retinoic acid receptor RXR-alpha (Homo sapiens) (UniProt P19793); assay: as above; settings: HEK293T RXRa-UAS-bla, beta-lactamase reporter, 18 h; series mostly up to 76.7 µM
[19] = qHTS assay for small molecule agonists of the antioxidant response element (ARE) signaling pathway measured by Nrf2-dependant transcriptional activity (AID 720636; active = well fitted curve in the direction sought with a large enough effect in the repeat runs; an effect the other way counts as inactive or inconclusive;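 note: HepG2 cells with an ARE-driven luciferase reporter; % of control where 0% means no effect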); settings: ARE-luc HepG2, Nrf2 luciferase reporter, 16 h; series mostly up to 92.4 µM
Procedure, shortened: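 We exposed ARE-luc HepG2 cells, seeded in assay medium with 1% dialyzed FBS and allowed 6 hr to adhere, to test compounds overnight (16 hr, 37 C) before measuring luciferase with ONE-Glo.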

[20] = molecular target: Nuclear receptor subfamily 1 group I member 2 (Rattus norvegicus) (UniProt Q9R1A7); assay: qHTS assay for small molecule activators of the rat pregnane X receptor (rPXR) signaling pathway (AID 651751; call rule not given here; note: 0% is about no effect); settings: rPXR reporter cells, luciferase (One-Glo), 24 h
Chain of Nuclear receptor subfamily 1 group I member 2 (Rattus norvegicus) (Q9R1A7 whole entry, looked up): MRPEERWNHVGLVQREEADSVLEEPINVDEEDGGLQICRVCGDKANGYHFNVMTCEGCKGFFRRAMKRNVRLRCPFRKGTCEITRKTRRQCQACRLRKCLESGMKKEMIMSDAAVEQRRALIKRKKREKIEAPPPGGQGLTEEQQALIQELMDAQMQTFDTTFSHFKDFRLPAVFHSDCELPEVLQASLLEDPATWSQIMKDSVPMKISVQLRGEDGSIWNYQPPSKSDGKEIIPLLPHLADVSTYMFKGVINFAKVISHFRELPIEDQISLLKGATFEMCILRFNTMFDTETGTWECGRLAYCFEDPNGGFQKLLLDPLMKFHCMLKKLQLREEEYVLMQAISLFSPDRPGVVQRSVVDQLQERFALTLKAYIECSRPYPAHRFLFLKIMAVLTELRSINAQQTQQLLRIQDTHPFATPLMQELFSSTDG

Chain of Estrogen receptor (Homo sapiens) (P03372 whole entry, looked up): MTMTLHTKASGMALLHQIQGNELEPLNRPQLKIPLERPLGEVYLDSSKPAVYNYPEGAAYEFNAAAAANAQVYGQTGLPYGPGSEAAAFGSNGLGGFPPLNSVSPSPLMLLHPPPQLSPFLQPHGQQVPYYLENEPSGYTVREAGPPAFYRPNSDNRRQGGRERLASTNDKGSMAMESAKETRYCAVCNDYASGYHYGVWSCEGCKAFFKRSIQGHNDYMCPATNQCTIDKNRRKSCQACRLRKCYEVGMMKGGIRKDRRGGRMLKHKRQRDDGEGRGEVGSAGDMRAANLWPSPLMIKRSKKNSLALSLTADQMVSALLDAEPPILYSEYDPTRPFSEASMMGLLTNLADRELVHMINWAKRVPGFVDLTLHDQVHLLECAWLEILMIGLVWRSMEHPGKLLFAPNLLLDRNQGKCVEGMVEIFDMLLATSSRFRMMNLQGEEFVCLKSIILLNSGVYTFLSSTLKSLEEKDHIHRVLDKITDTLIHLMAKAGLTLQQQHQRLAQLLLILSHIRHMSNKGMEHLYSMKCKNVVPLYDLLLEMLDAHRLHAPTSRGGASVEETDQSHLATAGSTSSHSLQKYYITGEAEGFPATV
Chain of Thyroid hormone receptor beta (Homo sapiens) (P10828 whole entry, looked up): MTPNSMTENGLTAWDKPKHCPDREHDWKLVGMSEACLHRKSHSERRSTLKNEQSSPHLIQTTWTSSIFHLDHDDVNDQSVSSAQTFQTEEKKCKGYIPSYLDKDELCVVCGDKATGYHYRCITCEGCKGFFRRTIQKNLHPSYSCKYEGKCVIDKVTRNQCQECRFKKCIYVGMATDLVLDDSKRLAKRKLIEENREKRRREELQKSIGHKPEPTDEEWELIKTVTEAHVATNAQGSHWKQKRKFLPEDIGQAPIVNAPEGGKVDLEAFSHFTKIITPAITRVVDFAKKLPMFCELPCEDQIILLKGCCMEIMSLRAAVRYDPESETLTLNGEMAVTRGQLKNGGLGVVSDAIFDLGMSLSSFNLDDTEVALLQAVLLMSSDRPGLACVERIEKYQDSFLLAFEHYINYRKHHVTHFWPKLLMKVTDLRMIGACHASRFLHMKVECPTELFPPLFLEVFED
Chain of Peroxisome proliferator-activated receptor alpha (Homo sapiens) (Q07869 whole entry, looked up, the tested form may be a part): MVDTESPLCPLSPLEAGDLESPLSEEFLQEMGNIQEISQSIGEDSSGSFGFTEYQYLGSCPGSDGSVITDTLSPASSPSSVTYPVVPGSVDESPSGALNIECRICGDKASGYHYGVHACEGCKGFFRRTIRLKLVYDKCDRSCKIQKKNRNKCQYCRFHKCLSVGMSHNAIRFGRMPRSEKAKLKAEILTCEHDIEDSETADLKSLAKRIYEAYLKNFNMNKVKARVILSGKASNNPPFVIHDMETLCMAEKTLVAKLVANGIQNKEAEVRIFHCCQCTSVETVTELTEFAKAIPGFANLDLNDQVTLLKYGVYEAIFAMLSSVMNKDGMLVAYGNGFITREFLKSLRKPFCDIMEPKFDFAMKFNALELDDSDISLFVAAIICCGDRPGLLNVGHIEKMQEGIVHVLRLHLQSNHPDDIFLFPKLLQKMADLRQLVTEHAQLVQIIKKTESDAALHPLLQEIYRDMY
Chain of Vitamin D3 receptor (Homo sapiens) (P11473 whole entry, looked up): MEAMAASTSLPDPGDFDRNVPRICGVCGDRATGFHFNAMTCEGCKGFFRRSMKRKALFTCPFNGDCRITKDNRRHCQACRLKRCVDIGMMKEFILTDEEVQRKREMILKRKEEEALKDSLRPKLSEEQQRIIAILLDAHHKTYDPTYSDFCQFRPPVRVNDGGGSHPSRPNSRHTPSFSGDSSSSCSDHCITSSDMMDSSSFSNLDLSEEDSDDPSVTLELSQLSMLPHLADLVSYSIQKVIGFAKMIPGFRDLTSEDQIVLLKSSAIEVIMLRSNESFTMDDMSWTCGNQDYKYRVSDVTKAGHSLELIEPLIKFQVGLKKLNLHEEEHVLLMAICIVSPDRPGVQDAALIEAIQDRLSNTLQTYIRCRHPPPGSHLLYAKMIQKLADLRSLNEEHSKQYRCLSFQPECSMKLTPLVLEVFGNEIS
Chain of Retinoic acid receptor RXR-alpha (Homo sapiens) (P19793 whole entry, looked up): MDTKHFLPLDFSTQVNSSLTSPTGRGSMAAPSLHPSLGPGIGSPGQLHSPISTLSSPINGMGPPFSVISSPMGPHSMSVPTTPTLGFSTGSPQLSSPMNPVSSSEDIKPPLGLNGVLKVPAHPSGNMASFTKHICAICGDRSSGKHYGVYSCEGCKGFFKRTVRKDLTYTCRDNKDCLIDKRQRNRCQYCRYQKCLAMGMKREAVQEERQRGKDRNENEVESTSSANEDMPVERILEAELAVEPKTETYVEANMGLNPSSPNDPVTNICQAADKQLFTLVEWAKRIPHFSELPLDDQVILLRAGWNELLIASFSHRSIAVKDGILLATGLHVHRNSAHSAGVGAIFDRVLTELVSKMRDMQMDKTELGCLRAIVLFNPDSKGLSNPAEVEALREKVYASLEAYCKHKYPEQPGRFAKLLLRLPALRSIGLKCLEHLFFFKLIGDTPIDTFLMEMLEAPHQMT
Chain of Peroxisome proliferator-activated receptor gamma (Homo sapiens) (P37231 whole entry, looked up): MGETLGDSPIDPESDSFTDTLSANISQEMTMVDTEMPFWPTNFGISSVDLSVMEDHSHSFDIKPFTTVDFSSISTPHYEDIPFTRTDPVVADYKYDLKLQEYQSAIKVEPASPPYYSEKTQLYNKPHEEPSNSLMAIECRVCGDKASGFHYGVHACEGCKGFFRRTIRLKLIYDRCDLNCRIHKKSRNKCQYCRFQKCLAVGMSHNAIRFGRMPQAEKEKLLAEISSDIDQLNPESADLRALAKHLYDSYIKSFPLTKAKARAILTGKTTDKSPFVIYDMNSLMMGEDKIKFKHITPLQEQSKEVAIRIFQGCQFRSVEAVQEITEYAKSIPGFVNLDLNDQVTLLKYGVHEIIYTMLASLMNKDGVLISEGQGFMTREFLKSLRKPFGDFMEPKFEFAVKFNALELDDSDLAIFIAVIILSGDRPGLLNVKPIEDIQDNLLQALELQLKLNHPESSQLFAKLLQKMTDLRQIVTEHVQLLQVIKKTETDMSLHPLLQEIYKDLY

SMILES	Potency [1]	Potency [2]	max response [3]	outcome [4]	outcome [5]	Potency [6]	max response [7]	max response [8]	activity change % (negative = inhibition) [9]	activation [10]	activation [11]	max response [12]	max response [13]	max response [14]	Potency [15]	outcome [16]	max response [17]	Potency [18]	Potency [19]	max response [20]
c1ccc(-c2ccc(-c3ccccc3)cc2)cc1	inactive	inactive	-0.983%	inactive	inactive	inactive	-5.51%	1.88% (inactive)	2.31% (inactive)	0.439% (inactive)	6.5% (inactive)	-0.186% (inactive)	-5.82% (inactive)	-2.69% (inactive)	inactive	inactive	–	–	–	–
CCCCOCC(C)OCC(C)O (centres undefined)	inactive	inactive	-19.2%	inactive	inactive	inactive	-15.5%	-6.81% (inactive)	-10.2% (inactive)	–	0.285% (inactive)	-0.312% (inactive)	8.96% (inactive)	0.272% (inactive)	inactive	inactive	-14.7%	inactive	inactive	2.61% (inactive)
c1ccc2c(c1)Cc1ccccc1-2	inactive	inactive	–	inactive	–	inactive	-16.6%	-2.65% (inactive)	-15.6% (inactive)	-1.09% (inactive)	1.34% (inactive)	–	-7.29% (inactive)	-4.41% (inactive)	inactive	inactive	-12.1%	inactive	inactive	-3.34% (inactive)
CCCCCCCCCCO	inactive	inactive	–	inactive	inactive	inactive	-1.67% and -3.39%	6.68% (inactive) and -9.14% (inactive)	16.6% (inactive) and -15.4% (inactive)	-0.272% (inactive) and -0.916% (inactive)	-1.2% (inactive) and 0.559% (inactive)	-0.236% (inactive) and 5.87% (inactive)	-7.77% (inactive) and 2.22% (inactive)	-9.96% (inactive) and -5.95% (inactive)	inactive	–	-3.16% and -6.7%	inactive	inactive	–
CC(C)c1cccc(C(C)C)c1	inactive	inactive	-5.64%	inactive	inactive	inactive	-3.77%	–	-5.42% (inactive)	-0.667% (inactive)	2.18% (inactive)	-1.99% (inactive)	-8.28% (inactive)	-5.18% (inactive)	inactive	inactive	-9.24%	inactive	–	-1.81% (inactive)
CCCCNS(=O)(=O)c1ccccc1	inactive	inactive	–	inactive	inactive	inactive	-16.3%	–	-5.57% (inactive)	–	0.36% (inactive)	0.574% (inactive)	-8.48% (inactive)	-3.87% (inactive)	inactive	inactive	–	–	inactive	-0.0697% (inactive)
O=C(Cl)c1cc(Cl)cc(Cl)c1	inactive	inactive	16%	inactive	inactive	inactive	3.33%	–	-10.7% (inactive)	-1.64% (inactive)	2.73% (inactive)	-3.03% (inactive)	-8.26% (inactive)	-4.86% (inactive)	inactive	inactive	-4.35%	inactive	inactive	2.44% (inactive)
CCOC(=O)CC(O)(CC(=O)OCC)C(=O)OCC	inactive	inactive	–	inactive	inactive	inactive	-3.18%	-3.42% (inactive)	13% (inactive)	-1.34% (inactive)	0.341% (inactive)	0.853% (inactive)	-8.63% (inactive)	3.07% (inactive)	inactive	inactive	-10.3%	inactive	inactive	-0.162% (inactive)
CC(C)OC(=O)c1ccccc1C(=O)OC(C)C	inactive	inactive	–	inactive	inactive	–	-19.4%	-1.37% (inactive)	–	-2.02% (inactive)	1.05% (inactive)	-0.635% (inactive)	0.0901% (inactive)	-5.59% (inactive)	inactive	inactive	-10.4%	inactive	inactive	2.54% (inactive)
CCCC/C=C/CCCCO	inactive	inactive	–	inactive	inactive	inactive	-7.43%	-16.5% (inactive)	0.772% (inactive)	–	-0.731% (inactive)	-1.7% (inactive)	0.665% (inactive)	-11.8% (inactive)	inactive	inactive	-14.6%	inactive	inactive	-2.13% (inactive)
OC1CCC(C2CCCCC2)CC1 (centres undefined)	inactive	inactive	-39.9%	inactive	inactive	inactive	-5.21%	6.85% (inactive)	4.98% (inactive)	–	-1.51% (inactive)	-0.35% (inactive)	-10.1% (inactive)	-12.9% (inactive)	inactive	inactive	-2.23%	inactive	inactive	-2.53% (inactive)
